Experimental data from PubChem BioAssay.
The list shows a part of the results.

Biological target: Regulator of G-protein signaling 19 (Homo sapiens) (UniProt P49795)
Assay: small molecules altering RGS protein interactions with GNAO1 – biochemical, multiplexed beads, flow cytometry, RGS4/7/8/16/19, primary screen (AID 1504);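 further: fluorescently labeled Galpha-o bound to GDP with aluminium fluoride binding biotinylated RGS beads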
Conditions: multiplexed bead flow cytometry, measured here: RGS19 interaction, at 10 µM

Structure (SMILES): CC(C)N(CC#CCC1(O)c2ccccc2-c2ccccc21)C(C)C
- RGS19–Galpha-o binding response: 78.4%
